Source: PubChem BioAssay
DT40 TDP1 no CPT – qHTS for Inhibitors of human tyrosyl-DNA phosphodiesterase 1 (TDP1): qHTS in cells in absence of CPT. DT40 Tdp1-/- hTDP1 cells, no CPT, ATP luminescence, 48 h. Potency, µM (highest dose often 46.2 µM), without a hit: at the highest dose activity change, negative = growth inhibition, usual class: inhibitors. 420,000 tested, 15% active. AID 686978, 2013; also: nearly all actives have a fitted effect of over 55% in size
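Chicken DT40 Tdp1-/- cells complemented with human TDP1, screened without camptothecin (DMSO vehicle only), 400 cells/well. Compounds pin-transferred, cells incubated at 37 °C for at least 48 hr. Growth read as ATP-dependent luminescence (CellTiter-Glo, 30 min at RT).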
KB-3-1 cytotox – qHTS assay for MDR1-selective chemotherapeutics: Primary screen using the parental adenocarcinoma cell KB-3-1; KB-3-1 viability, CellTiter-Glo ATP luminescence, 72 h; Potency, µM (series often up to 46.1 µM), actives largely listed as cytotoxic; 400,000 tested, 1.4% active; AID 1347075, 2019; also: nearly all actives have a fitted effect of over 60% in size
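Cytotoxicity measured as CellTiter-Glo luminescence after 72 h at 37 C. Compound titrations were pinned onto drug-naive KB-3-1 parental adenocarcinoma cells grown in DMEM with 10% FBS, and normalized data fitted to concentration-response curves.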
TDP1 cell CPT – qHTS for Inhibitors of human tyrosyl-DNA phosphodiesterase 1 (TDP1): qHTS in cells in presence of CPT | Potency, µM (highest dose often 46.2 µM), for inactives: top-dose activity change, negative = growth inhibition, hits mostly inhibitors | chicken DT40 Tdp1-/-;hTDP1 cells + 20 nM CPT, ATP luminescence, 48 h | 420,000 tested, 12% active | AID 686979, 2013; also: nearly all actives have a fitted effect of over 55% in size
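Chicken DT40 Tdp1-/- cells complemented with human TDP1, 400 cells/well, exposed to compounds plus 20 nM camptothecin for at least 48 h at 37 C; viability read as ATP content by CellTiter-Glo luminescence.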
KB-V1 cytotox – qHTS assay for MDR1-selective chemotherapeutics: Primary screen using the drug-selected MDR subline cells KB-V1; KB-V1 MDR cells viability, CellTiter-Glo, 72 h; AID 1347076, 2019; Potency, µM (doses to about 46.1 µM), usual class: cytotoxic; 400,000 tested, 3.4% active; also: nearly all actives have a fitted effect of over 60% in size
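qHTS viability screen in drug-selected KB-V1 MDR cells: 72 h compound treatment at 37 degrees C, ATP luminescence end point.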
HT1080 IDH1KD tx – qHTS for induction of synthetic lethality in tumor cells producing 2HG: qHTS for the HT-1080-IDH1KD cell line. HT-1080 IDH1 knockdown viability, ATP luminescence, 48 h. Potency, µM (titrated, usually from 46.1 µM), for inactives: at the top dose activity, negative = toxicity, hits mostly cytotoxic. 360,000 tested, 2% active. AID 686971, 2013;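 also: 0% = DMSO wells and -100% = cell-free medium wells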
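Assay cells: HT-1080 with IDH1 knockdown, 750 per well, RPMI/5% FBS. Exposure: 48 h at 37 °C following 2 h pre-incubation. Read: CellTiter-Glo luminescence; fitted concentration-response, curve class assigned.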
HT1080NT lethal – qHTS for induction of synthetic lethality in tumor cells producing 2HG: qHTS for the HT-1080-NT fibrosarcoma cell line; HT-1080-NT fibrosarcoma viability, CellTiter-Glo ATP luminescence, 48 h; Potency, µM (top dose mostly 46.1 µM), for inactives: at the highest dose activity, negative = less viability, actives largely listed as cytotoxic; 360,000 tested, 1.6% active; AID 686970, 2013;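 also: NT is the 2HG producing partner of a matched IDH1 knockdown line; 0% = DMSO-treated cells and -100% = media-only wells without cells; nearly all actives have a fitted effect of over 55% in size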
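Compounds were tested in concentration-response format on HT-1080-NT cells for 48 hours at 37 degrees C. Cell viability came from CellTiter-Glo luminescence; curves were classified by r2, response magnitude and activity.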
Numbers without * were called inactive; i = inactive; ? = inconclusive; nt = no result shown; [ ] = dose if it differs, or a comment. Rows were chosen to be rich in hits. Some 19% of all compounds tested hit in one or more screens of this group. Calls follow the shape of the dose curve; as a rule, active = well fitted curve in the direction sought with a large enough effect; inconclusive = small, poorly fitted or top-dose-only effect, or another doubt; inactive = no such curve, though single readings can be large; an effect the other way counts as inactive or inconclusive. Unless noted, % is scaled to controls: 0 for no effect and ±100 for the full control effect; potency is read from the fitted curve at half-maximal effect.

SMILES	DT40 TDP1 no CPT	KB-3-1 cytotox	TDP1 cell CPT	KB-V1 cytotox	HT1080 IDH1KD tx	HT1080NT lethal
Nc1c(C(=O)Nc2ccc(Br)cc2)sc2nc(-c3ccco3)ccc12	15µM*	i	?	5.2µM*	-23%	-25%
CCN(CC)S(=O)(=O)c1ccc2nc(NC(=O)c3ccc(Br)o3)sc2c1	-19%	i	-17%	i	nt	nt
CCC(=O)N1CCC1(C)C(=O)NCc1ccccc1SC (configuration not stated)	-14%	i	-13%	i	20%	17%
O=C(NCN1CCc2ccccc2C1)c1cnccn1	23µM*	i	?	?	-14%	2%
N#CCCN(Cc1cccnc1)S(=O)(=O)c1ccc2ccccc2c1	-26%	i	?	23µM*	1%	1%
COCCOC(=O)c1[nH]c2c(c1C)C(=O)C(C(=O)OC)C(C)C2 (configuration not stated)	-2%	i	5%	i	-1%	5%
O=C(NCCSCc1ccccc1)C1CCN(S(=O)(=O)Cc2ccccc2)CC1	-12%	i	-5%	?	nt	nt
COc1cccc(C(=O)Nc2ccc(S(=O)(=O)N(Cc3ccccc3)c3ccccc3)cc2)c1	5.8µM*	?	?	?	nt	nt
Nc1c(C(=O)c2ccc(F)cc2)sc(Nc2ccccc2F)c1S(=O)(=O)c1ccc(Br)cc1	8.2µM*	nt	5.2µM*	nt	nt	nt
COc1ccc(N2CCN(S(=O)(=O)c3ccc4c(c3)CCCN4C(C)=O)CC2)cc1	?	i	16µM*	i	nt	nt
Oc1ccc(C(=S)N2CCCCCC2)cc1	-3%	i	-17%	i	-10%	-1%
Cc1ccc(-c2nc3cccc(C)n3c2Nc2ccc3c(c2)OCO3)o1	?	i	23µM*	i	nt	nt
Cc1cccc(C)c1NC(=O)CNC(=O)c1ccc2c(c1)NC(=O)CS2	6%	i	8%	?	-1%	-5%
COc1ccc(CN(C)C(=O)CNC(=O)c2sc3ccccc3c2Cl)c(OC)c1	?	i	-27%	?	-14%	-9%
COc1ccc(NC(=O)CSc2nnc(C3CCCCC3)n2-c2ccccc2)cc1	18µM*	i	15µM*	i	10%	13%
CC1C=CC=CC=CC=CC=CC=CC=CC(OC2OC(C)C(O)C(N)C2O)CC2OC(O)(CC(O)CC(O)C(O)CCC(O)CC(O)CC(=O)OC(C)C(C)C1O)CC(O)C2C(=O)O (configuration not stated)	3.3µM*	4.1µM*	4.6µM*	?	9.2µM*	4.6µM*
COc1ccc(C(=O)Nc2ccc(C(=O)OCc3cc(=O)n4nc(C5CC5)sc4n3)cc2)cc1	0%	i	-19%	i	nt	nt
O=C(N/N=C/c1c(F)c(F)c(F)c(F)c1F)c1ccc(Cn2cc(Br)cn2)o1	15µM*	i	16µM*	i	-1%	3%
Cc1cc(C)cc(Oc2cc(NC(=O)c3cn(C)nc3C)cc([N+](=O)[O-])c2)c1	1.4µM*	i	2.2µM*	i	?	?
CN(CC(=O)NC(=O)NCc1ccccc1)Cc1ccc(Cl)cc1	-24%	i	-2%	i	-2%	-5%
COc1cccc(NC(=O)c2ccc(CN3CCc4ccccc4C3)cc2)c1	?	i	16µM*	i	-18%	-10%
CCCCN1C(Nc2ccccc2)=NC[C@@H]1C	-3%	i	-16%	i	13%	6%
